Measured values published in the supplement of paper PMC11732987, “Enantioselective OTUD7B fragment discovery through chemoproteomics screening and high-throughput optimisation” (Communications Chemistry, 2025).

Molecular target: T1, OTUD5 (UniProt Q96G74)
T1 sequence (whole entry): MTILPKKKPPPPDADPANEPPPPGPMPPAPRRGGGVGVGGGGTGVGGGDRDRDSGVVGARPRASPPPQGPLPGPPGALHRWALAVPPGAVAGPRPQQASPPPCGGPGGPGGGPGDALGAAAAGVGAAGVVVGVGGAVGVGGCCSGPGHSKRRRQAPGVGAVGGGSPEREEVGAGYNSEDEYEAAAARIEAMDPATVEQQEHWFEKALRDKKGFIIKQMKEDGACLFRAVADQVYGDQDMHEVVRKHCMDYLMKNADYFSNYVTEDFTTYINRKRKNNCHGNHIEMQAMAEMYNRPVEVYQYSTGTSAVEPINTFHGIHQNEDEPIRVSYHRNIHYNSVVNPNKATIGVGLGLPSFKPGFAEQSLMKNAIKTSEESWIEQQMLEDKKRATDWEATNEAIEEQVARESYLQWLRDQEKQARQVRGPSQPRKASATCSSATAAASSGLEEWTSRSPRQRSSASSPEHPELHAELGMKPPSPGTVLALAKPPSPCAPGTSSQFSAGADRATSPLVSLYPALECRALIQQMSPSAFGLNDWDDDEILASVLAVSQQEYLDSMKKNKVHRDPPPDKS
Assay: log2 ratio of Biotin-Ahx-Ub-VS probe labelling (fragment/DMSO); higher = less target engagement (more negative = stronger competition), active = hit call of the paper (q ≤ 0.05, log2 ratio ≤ -1)
Conditions: compound concentration: 200 uM; treatment time: 3 h
How it was run: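 The table lists average log2 ratios of fragment over vehicle, from an unpaired t-test on global-median-normalised Spectronaut label-free quantities. Proteins with ≥2 unique peptides were used. Samples were HEK293T lysate (495 µg) treated in triplicate with fragment at 200 µM or vehicle for 3 h, then with Biotin-Ahx-Ub-VS (0.5 µM final) for 1 h, with labelled DUBs NeutrAvidin-enriched and run by diaPASEF LC-MS/MS.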

Row | SMILES | log2 ratio of Biotin-Ahx-Ub-VS probe labelling
1 | CC(NC(=O)CCl)c1csc(-c2ccccc2)n1.Cl (stereo not given) | -0.527 (inactive)
2 | CCN(C(=O)CCl)C1CCCCC1 | -0.00145 (inactive)
3 | CN(C)C(=O)c1ccc(NC(=O)CCl)cc1 | -0.508 (inactive)
4 | NC(=O)C1CCCN(C(=O)CCl)C1 (stereo not given) | -0.159 (inactive)
5 | Cc1cccc(N(CCC#N)C(=O)CCl)c1C | -0.19 (inactive)
6 | CC(NC(=O)CCl)c1cc2n(n1)CCCC2.Cl (stereo not given) | -0.0818 (inactive)
7 | O=C(CCl)NCc1cccc(N2CCCC2=O)c1 | -0.358 (inactive)
8 | N#Cc1ccccc1N1CCN(C(=O)CCl)CC1 | -0.872 (inactive)
9 | Cl.Cn1nc2c(c1CNC(=O)CCl)CCCC2 | -0.329 (inactive)
10 | Cc1ccc(C(=O)NCCNC(=O)CCl)cc1 | -0.264 (inactive)
11 | Cc1nc(-c2cccc(NC(=O)CCl)c2)cs1 | -0.539 (inactive)
12 | Cl.O=C(CCl)N1CCc2ncncc2C1 | -0.373 (inactive)
13 | CC(NC(=O)CCl)c1cccc2ccccc12 (stereo not given) | -0.234 (inactive)
14 | Cc1ccc(N(C(=O)CCl)C2C=CS(=O)(=O)C2)cc1 (stereo not given) | -0.00864 (inactive)
15 | Cc1cccnc1NC(=O)C1CCN(C(=O)CCl)CC1.Cl | -0.447 (inactive)
16 | O=C(CCl)N(C1=CCCCC1)C1CC1 | -0.182 (inactive)
17 | O=C(CCl)N1CCN(C(=O)Nc2ccccc2)CC1 | -0.224 (inactive)
18 | CC(NC(=O)CCl)c1noc(Cc2ccccc2)n1 (stereo not given) | -0.271 (inactive)

Row | SMILES | log2 ratio of Biotin-Ahx-Ub-VS probe labelling
19 | Cc1cccn2cc(CCNC(=O)CCl)nc12.Cl | 0.0126 (inactive)
20 | Cl.O=C(CCl)NC1(c2ncccn2)CCC1 | 0.0342 (inactive)
21 | O=C(CCl)N1CCCC2CCCCC21 (stereo not given) | -0.314 (inactive)
22 | O=C(CCl)N1CCC(OCc2ccccc2F)CC1 | -0.0801 (inactive)
23 | O=C(CCl)N(Cc1ccsc1)C1CC1 | -0.657 (inactive)
24 | O=C(CCl)N1CC2(CCOCC2)C1 | -0.493 (inactive)
25 | CN(C)C(=O)c1ccc(CNC(=O)CCl)cc1 | -0.146 (inactive)
26 | CNC(=O)Cn1cc(NC(=O)CCl)cn1 | -0.468 (inactive)
27 | O=C(CCl)N1CCC[C@@H]1c1ccon1 | -0.427 (inactive)
28 | CN1C(=O)c2ccc(NC(=O)CCl)cc2C1=O | -0.621 (inactive)
29 | Cl.Cn1nccc1C(NC(=O)CCl)c1ccccc1 (stereo not given) | -0.379 (inactive)
30 | O=C(CCl)NCC1(c2ccccc2)CC1 | -0.335 (inactive)
31 | Cc1n[nH]c(=O)c2c(NC(=O)CCl)oc(C)c12 | -0.187 (inactive)
32 | CC(NC(=O)CCl)c1ccc2[nH]ncc2c1 (stereo not given) | -0.509 (inactive)
33 | Cc1ccc2nnc(CNC(=O)CCl)n2c1 | 0.0162 (inactive)
34 | O=C(CCl)Nc1cc(Cl)ccc1C(=O)O | -0.156 (inactive)
35 | O=C(CCl)Nc1ccc(Cl)c(F)c1 | -0.992 (inactive)
